# Source: PubChem BioAssay (NCATS)
# Inconclusive results are not listed. A call without a number means that no potency is given here. The source made the active and inactive calls. Unless noted, calls follow the shape of the dose curve; as a rule, active = well fitted curve in the direction sought with a large enough effect; inconclusive = small, poorly fitted or top-dose-only effect, or another doubt; inactive = no such curve, though single readings can be large; an effect the other way counts as inactive or inconclusive.
# Legend:
# [1] = qHTS of pediatric cancer cell lines to identify multiple opportunities for drug repurposing: Primary screen for TC32 cells (AID 1347089); settings: TC32 Ewing sarcoma viability, CellTiter-Glo luminescence, 48 h; series mostly up to 45.8 µM; also: nearly all actives have a fitted effect of over 60% in size; also: potency is read from the fitted curve at half-maximal effect
# How it was run: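 qHTS, TC32, 48 h drug treatment, CellTiter-Glo luminescence as a proxy for metabolically active cells; primary top concentration 46 µM (MIPE 11-pt, NPC 8-pt); confirmatory 11-pt.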
# [2] = qHTS of pediatric cancer cell lines to identify multiple opportunities for drug repurposing: Primary screen for DAOY cells (AID 1347090); settings: DAOY medulloblastoma viability, CellTiter-Glo luminescence, 48 h; series mostly up to 46 µM; also: nearly all actives have a fitted effect of over 55% in size; also: potency is read from the fitted curve at half-maximal effect
# How it was run: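 Viability measured as metabolically active cells via CellTiter-Glo luminescence following 48 hours of compound exposure, 11-point dilutions in confirmatory testing. 500-1,000 cells/well plated 5 hours before dosing; controls were DMSO and 2.3 µM bortezomib.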
# [3] = target: Parathyroid hormone/parathyroid hormone-related peptide receptor (Homo sapiens) (UniProt Q03431); test: qHTS for PTHR1 Agonists: Optimization Screen against the NCGC LOPAC library (AID 1347079); settings: HEK293 GP2 PTHR1 GloSensor cAMP luminescence, 1 h; series mostly up to 57.1 µM;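 also: GloSensor cAMP luminescence in HEK-293 GP2 cells expressing human PTHR1 with IBMX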
# Parathyroid hormone/parathyroid hormone-related peptide receptor (Homo sapiens), sequence (Q03431 whole entry, looked up): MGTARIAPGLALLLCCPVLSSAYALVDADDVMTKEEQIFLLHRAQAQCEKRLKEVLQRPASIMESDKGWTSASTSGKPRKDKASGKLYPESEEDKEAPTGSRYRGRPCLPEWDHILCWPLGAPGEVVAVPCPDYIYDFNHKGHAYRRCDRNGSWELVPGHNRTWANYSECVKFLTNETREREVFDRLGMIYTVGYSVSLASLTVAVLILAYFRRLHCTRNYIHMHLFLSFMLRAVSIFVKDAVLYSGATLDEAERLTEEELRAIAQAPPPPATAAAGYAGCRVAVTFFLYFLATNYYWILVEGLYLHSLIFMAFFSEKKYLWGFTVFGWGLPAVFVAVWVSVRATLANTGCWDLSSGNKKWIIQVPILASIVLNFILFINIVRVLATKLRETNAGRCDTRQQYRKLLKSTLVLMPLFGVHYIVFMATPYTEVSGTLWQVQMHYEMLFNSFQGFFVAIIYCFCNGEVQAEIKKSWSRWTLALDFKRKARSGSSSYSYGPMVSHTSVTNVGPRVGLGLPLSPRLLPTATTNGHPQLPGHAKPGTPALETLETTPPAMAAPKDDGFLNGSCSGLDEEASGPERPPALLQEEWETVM
# How it was run: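 Signal increase flags agonism. GP2 cells, derived from HEK-293, express human PTHR1 and a GloSensor cAMP construct.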
# [4] = NS1 protein of Zika virus - qHTS assay to identify small molecule inhibitors in human HEK 293 cells (AID 1347053); settings: HEK293 ZIKV MR766 infection, NS1 TR-FRET, 24 h; series mostly up to 46.1 µM; also: nearly all actives have a fitted effect of over 55% in size; also: potency is read from the fitted curve at half-maximal effect
# How it was run: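 Compound-treated (1 h pre-infection) HEK 293 cells infected with ZIKV MR766, MOI = 0.5; after 24 h at 37 C, NS1 read by TR-FRET; data normalized to uninfected and infected controls.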
# [5] = target: T1, Tyrosine-protein phosphatase non-receptor type substrate 1 (Homo sapiens) + Leukocyte surface antigen CD47 (Homo sapiens) (UniProt P78324+Q08722); test: CD47-SIRPalpha protein protein interaction - LANCE assay qHTS validation (AID 1347057; active = well fitted curve in the direction sought with a large enough effect in the signal ratio, with a control signal flat, not every such curve was filed as active; the % refers to the signal ratio); settings: Recombinant CD47-His / biotin-SIRPalpha, TR-FRET ratio; series mostly up to 38.3 µM
# T1 sequence (P78324 whole entry, looked up, the tested form may be a part): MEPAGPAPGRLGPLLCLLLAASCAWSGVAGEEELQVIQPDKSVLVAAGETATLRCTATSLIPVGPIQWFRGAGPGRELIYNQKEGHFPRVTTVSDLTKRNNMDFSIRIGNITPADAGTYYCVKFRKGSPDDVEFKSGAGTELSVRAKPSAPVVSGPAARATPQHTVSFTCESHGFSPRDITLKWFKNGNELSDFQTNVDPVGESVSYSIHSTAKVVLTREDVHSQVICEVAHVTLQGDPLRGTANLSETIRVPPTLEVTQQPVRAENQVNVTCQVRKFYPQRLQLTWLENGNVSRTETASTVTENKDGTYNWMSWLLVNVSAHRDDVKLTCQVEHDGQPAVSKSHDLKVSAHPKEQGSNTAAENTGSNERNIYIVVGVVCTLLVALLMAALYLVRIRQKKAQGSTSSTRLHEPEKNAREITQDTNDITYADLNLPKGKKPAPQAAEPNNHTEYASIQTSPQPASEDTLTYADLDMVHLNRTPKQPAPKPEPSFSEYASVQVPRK
# T1 sequence (Q08722 whole entry, looked up, the tested form may be a part): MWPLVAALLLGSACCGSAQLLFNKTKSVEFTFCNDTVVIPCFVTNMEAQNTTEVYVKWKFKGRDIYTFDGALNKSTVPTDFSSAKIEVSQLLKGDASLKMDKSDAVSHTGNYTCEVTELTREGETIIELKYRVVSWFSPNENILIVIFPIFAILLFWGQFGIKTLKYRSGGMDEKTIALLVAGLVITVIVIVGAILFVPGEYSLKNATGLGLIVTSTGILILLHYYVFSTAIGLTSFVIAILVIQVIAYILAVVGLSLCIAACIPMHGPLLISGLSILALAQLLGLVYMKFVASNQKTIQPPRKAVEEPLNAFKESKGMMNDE
# How it was run: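 Inhibition of soluble CD47/SIRPalpha ectodomain association by titrated compounds, measured as 665/615 nm time-resolved FRET ratio after sequential 30 min room-temperature incubations.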
# [6] = target: T1, Tyrosine-protein phosphatase non-receptor type substrate 1 (Homo sapiens) + Leukocyte surface antigen CD47 (Homo sapiens); test: CD47-SIRPalpha protein protein interaction - HTRF assay qHTS validation (AID 1347058; active = well fitted curve in the direction sought with a large enough effect in the signal ratio, not every such curve was filed as active; the % refers to the signal ratio); settings: TR-FRET HTRF CD47-His / biotin-SIRPalpha binding, ratio 665/615; series mostly up to 38.3 µM
# How it was run: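 Soluble extracellular domains (6His-CD47, Avi-tag-biotinylated SIRPalpha) in PBS pH 7.4 with 0.05% IGEPAL CA-630. Compounds were preincubated 30 min at RT with CD47 and anti-His-Eu, then SIRPalpha and SAV-XL665 were added. TR-FRET 665/615 ratio.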
# [7] = target: T1, Tyrosine-protein phosphatase non-receptor type substrate 1 (Homo sapiens) + Leukocyte surface antigen CD47 (Homo sapiens); test: CD47-SIRPalpha protein protein interaction - Alpha assay qHTS validation (AID 1347059); settings: AlphaScreen CD47-His/biotin-SIRPalpha binding, LOPAC; series mostly up to 38.3 µM;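 also: bead proximity luminescence from CD47 binding SIRPalpha after compound preincubation with SIRPalpha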
# How it was run: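 SIRPalpha-biotin 25 nM + cpd, 30 min RT, dark; add CD47-His 12.5 nM, 30 min; add Ni-NTA/SAV beads 10 ug/mL, 30 min; AlphaScreen. Buffer PBS pH 7.4 + 0.05% IGEPAL CA-630. Non-biotinylated SIRPalpha as control inhibitor.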
compound,measurement,setting,value
N=C1N=C(N)c2cc3ccccc3cc21,Potency,[1],inactive
same,Potency,[2],24300 nM (active)
C=CC(=O)c1ccc(CCCCCC)cc1,Potency,[3],inactive
CCCC(=O)OC[C@@H](OC(=O)CCC)[C@@H](OC(=O)CCC)[C@H](Cn1c2nc(=O)[nH]c(=O)c-2nc2cc(C)c(C)cc21)OC(=O)CCC,Potency,[4],inactive
same,Potency,[1],inactive
same,Potency,[2],inactive
COc1cccc2c1C(=O)c1c(O)c3c(c(O)c1C2=O)C[C@@](O)(C(=O)CO)C[C@@H]3O[C@H]1C[C@H](N)[C@H](O[C@@H]2CCCCO2)[C@H](C)O1,Potency,[1],470 nM (active)
same,Potency,[2],1680 nM (active)
Nc1ccn([C@H]2O[C@H](CO)[C@@H](O)C2(F)F)c(=O)n1,Potency,[5],inactive
same,outcome,[6],inactive
CN(C)c1ccc(C(=C2C=CC(=[N+](C)C)C=C2)c2ccccc2)cc1,Potency,[1],105 nM (active)
same,Potency,[2],106 nM (active)
CCCCCC(O)c1cccc(OCc2ccc3ccccc3n2)c1 (stereo unspecified),Potency,[3],inactive
Cc1nc2ccccc2n1Cc1ccc(Cl)cc1,Potency,[4],inactive
same,Potency,[2],5310 nM (active)
Cc1ccc(O)c(-n2nc3ccccc3n2)c1,Potency,[1],inactive
same,Potency,[2],inactive
Clc1ccccc1-c1nc(-c2ccncc2)no1,Potency,[4],inactive
same,Potency,[1],inactive
same,Potency,[2],inactive
Cn1c(=O)c(-c2c(Cl)cccc2Cl)cc2cnc(Nc3ccc(N4CCOCC4)cc3)nc21,Potency,[5],inactive
same,outcome,[6],inactive
COC(=O)C1=C(C)NC(C)=C(C(=O)OC)C1c1cccc(NC(=O)NCCCN2CCC(c3cccc(OC)c3)CC2)c1,Potency,[5],inactive
same,outcome,[6],inactive
same,Potency,[7],inactive
CN(C)CCn1nnnc1SCC1=C(C(=O)O)N2C(=O)[C@@H](NC(=O)Cc3csc(N)n3)[C@H]2SC1,Potency,[4],inactive
same,Potency,[1],inactive
same,Potency,[2],inactive
O=Cc1ccc(O)c(O)c1O,Potency,[4],inactive
same,Potency,[1],inactive
same,Potency,[2],inactive
Oc1c(Br)cc(Br)c2cccnc12,Potency,[1],inactive
same,Potency,[2],16800 nM (active)
COc1ccnc2c1CCCCC2S(=O)c1nc2ccccc2[nH]1 (stereo unspecified),Potency,[4],inactive
same,Potency,[1],inactive
same,Potency,[2],inactive
Ic1ccc(N2CCN(Cc3c[nH]c4ncccc34)CC2)cc1,Potency,[3],inactive
C#C[C@]1(O)CC[C@H]2[C@@H]3CCc4cc(O)ccc4[C@H]3CC[C@@]21C,Potency,[4],inactive
same,Potency,[2],13300 nM (active)
CCCCC1C(=O)N(c2ccccc2)N(c2ccc(O)cc2)C1=O (stereo unspecified),Potency,[4],3980 nM (active)
same,Potency,[2],5310 nM (active)
Nc1ccc([N+](=O)[O-])cc1O,Potency,[4],inactive
same,Potency,[2],1 nM (active)
Cc1cc2c(cc1Cl)N(C(=O)Nc1ccc(Oc3cccnc3C)nc1)CC2,Potency,[5],inactive
same,outcome,[6],inactive
same,Potency,[3],inactive
CC(=O)c1ccc(OCC(=O)N2CCCCC2)cc1,Potency,[4],inactive
same,Potency,[1],inactive
same,Potency,[2],inactive
Nc1c(CC(=O)O)cccc1C(=O)c1ccc(Br)cc1,Potency,[4],inactive
same,Potency,[1],inactive
same,Potency,[2],inactive
COc1ccc(C(=O)/C(Cc2cc(OC)c(OC)c(OC)c2)=C(\C(=O)O)c2ccc3c(c2)OCO3)cc1,Potency,[5],inactive
same,Potency,[7],inactive
COC(=O)c1nc(Cl)c(Cl)nc1N,Potency,[1],3330 nM (active)
same,Potency,[2],1330 nM (active)
[O-][n+]1ccccc1SSc1cccc[n+]1[O-],Potency,[1],325 nM (active)
same,Potency,[2],73.1 nM (active)
COc1ccc(/C=C2\COc3ccc(C)cc3C2=O)cc1O,Potency,[5],inactive
same,Potency,[7],inactive
O=c1cc(-c2ccccc2)oc2ccccc12,Potency,[4],inactive
same,Potency,[2],inactive
CCCOC(=O)c1ccc(O)cc1,Potency,[4],inactive
same,Potency,[1],inactive
same,Potency,[2],inactive
O=C(O)/C=C\C(=O)O,Potency,[4],inactive
same,Potency,[1],inactive
same,Potency,[2],inactive
Cc1cc(O)c2ccccc2c1O,Potency,[1],inactive
NS(=O)(=O)C#Cc1ccccc1,Potency,[5],inactive
same,outcome,[6],inactive
same,Potency,[7],inactive
same,Potency,[3],inactive
S=c1[nH]c2ccccc2s1,Potency,[4],inactive
same,Potency,[2],inactive
c1ccc(CCNc2nc(-c3ccccc3)cs2)cc1,Potency,[1],inactive
COc1cc2c3cc1Oc1cc(ccc1O)C[C@@H]1c4c(cc(OC)c(O)c4Oc4ccc(cc4)C[C@@H]3N(C)CC2)CC[N+]1(C)C,Potency,[4],inactive
same,Potency,[1],inactive
same,Potency,[2],inactive
Nc1ccc(O)c([N+](=O)[O-])c1,Potency,[4],inactive
same,Potency,[2],inactive
O=C1CN(/N=C/c2ccc([N+](=O)[O-])o2)C(=O)N1,Potency,[4],inactive
same,Potency,[2],inactive
N=C(N)N,Potency,[4],inactive
same,Potency,[1],inactive
same,Potency,[2],inactive
O=C(Nc1ccc(C(=O)O)c(O)c1)c1ccccc1,Potency,[4],inactive
same,Potency,[1],inactive
same,Potency,[2],inactive
CCN(CC)CCCCNc1ncc2cc(-c3c(Cl)cccc3Cl)c(NC(=O)NC(C)(C)C)nc2n1,Potency,[5],inactive
same,Potency,[7],inactive
